These results are taken from PubChem BioAssay (NCATS).

Results filed as inconclusive are left out. Values without a mark were called inactive. Activity calls are given as the source filed them. Calls come from the whole dose curve; as a rule, active = well fitted cell-killing curve with a large enough effect; inconclusive = small, poorly fitted or top-dose-only effect; inactive = no such curve, though single readings can be large or run the other way.
Potency is the fitted concentration of half-maximal effect.

This assay in a line: qHTS of pediatric cancer cell lines to identify multiple opportunities for drug repurposing: Primary screen for NB1643 cells (AID 1347099). Note: nearly all actives have a fitted effect of over 50% in size. The following applies: NB1643 neuroblastoma viability, CellTiter-Glo luminescence, 48 h; series mostly up to 46 µM; activity change, negative = cytotoxic: at the top concentration. The source says: Drug repurposing or repositioning has been offered as a strategy for drug development in oncology programs. This approach has special potential for childhood cancers and other rare or orphan diseases, where the expected return on new drug development has been a disincentive to pharmaceuticals. […] In this project we exploit the poly-pharmacology of drugs to discover new indications via phenotypic screening of a panel of 19 well-characterized cell lines derived from solid tumors seen in children and adolescents. The goal is to identify approved drugs with previously unrecognized anticancer properties that has the potential to reveal new mechanisms and biological processes involved in carcinogenesis or drug resistance. We employed a titration-based paradigm (quantitative high-throughput screening or qHTS), where all compounds were tested at multiple concentrations for their effect on cell viability. Concentration-response curves (CRCs) were derived directly from the primary screen, and both potency and efficacy values were used to identify compounds with robust bioactivity profiles. We screened the NIH Chemical Genomics Center (NCGC) Pharmaceutical Collection (NPC) and Mechanism Interrogation Plate (MIPE) small molecule collections of approved and investigational compounds against these cell lines; and measured metabolically active cells after 48 hours of compound treatment as a proxy for cell viability. […] Assay Submitter: Nathalia J. Martinez, National Center for Advancing Translational Sciences, National Institutes of Health, Rockville, MD, USA; email: natalia.martinez@nih.gov Shen, M et al. Quantitative high-throughput phenotypic screening of pediatric cancer cell lines identifies multiple opportunities for drug repurposing. Oncotarget 2017 Dec 19;9(4):4758-4772. PMID 29435139.
The cells were obtained from University of North Carolina (UNC), Pediatric Preclinical Testing Program (PPT), and Coriell Institute (CI). qHTS cell viability assay: Cells were assayed in growth media at a density of 500-1,000 cells/well. Five microliters of cells were dispensed into 1,536-well, white, solid-bottom, TC-treated plates (Greiner Bio One) using a multidrop dispenser and incubated at 37 degrees C, 5% CO2, under a humidified atmosphere for 5 hours. Twenty-three nanoliters of compounds and controls (neutral control DMSO or positive control bortezomib at final concentration of 2.3 µM) were subsequently transferred by Kalypsys pintool. For primary screens, the MIPE collection was tested at 11-point dilutions (final concentrations range from 0.78 nM to 46 µM) and the NPC collection at 8-point dilutions (final concentrations range from 0.59 nM to 46 µM). Compounds tested in follow-up screens were assayed at 11-point dilutions. Cells were incubated for 48 hours, followed by addition of 3 µL of CellTiter-Glo (Promega). After a 15 min incubation at room temperature, samples were analyzed for luminescence intensity using a ViewLux High-throughput CCD imager equipped with clear filters.
Turning to `CS(=O)(=O)c1ccc(C2=C(c3ccccc3)C(=O)OC2)cc1`, the “activity change, negative = cytotoxic” value is 15.8%.
With `Cc1nn(Cc2ccccc2Cl)c(C)c1CN(C)CC(O)COc1ccc(Cl)cc1` (stereo not given), the Potency was 14.8 µM (active).
Same read-out and setting: then `COC(=O)[C@H](c1ccccc1Cl)N1CCc2sccc2C1`, with 20.9 µM (active).
With `O=C(O)CCNc1cc(N2CCc3ccccc3CC2)nc(-c2ccccn2)n1`, the Potency is 11.8 µM (active).
In the case of `CNC(=O)[C@H](CC1=CN=C2C=CCC=C12)NC(=O)[C@@H](CC(=O)NO)CC(C)C`, the Potency is 0.0662 µM (active).
In the case of `C[C@H](c1ccc(F)cc1CCCC(=O)O)N(c1cc(F)ccc1F)S(=O)(=O)c1ccc(Cl)cc1`, the Potency was 14.8 µM (active).
As to `OC[C@H]1O[C@@H](Oc2ccc(O)cc2)[C@H](O)[C@@H](O)[C@H]1O`, the “activity change, negative = cytotoxic” value was -8.37%.
On to `O=[N+]([O-])c1ccc(Nc2ccccc2-c2ccccc2)c2nonc12`, for which the Potency was 23.5 µM (active).
With `CCCCN(CCCC)CC(O)c1cc(Cl)cc2c1-c1ccc(Cl)cc1C2=Cc1ccc(Cl)cc1` (stereo not given), the “activity change, negative = cytotoxic” value was 8.8%.
`C[C@@H]1C[C@H]2[C@@H]3CCC4=CC(=O)C=C[C@]4(C)[C@@]3(F)[C@@H](O)C[C@]2(C)[C@@]1(O)C(=O)CO`: the “activity change, negative = cytotoxic” value is -17.6%.
Same read-out and setting: then `CCC[C@@H](NC(=O)[C@@H]1[C@H]2CCC[C@@H]2CN1C(=O)[C@@H](NC(=O)[C@@H](NC(=O)c1cnccn1)C1CCCCC1)C(C)(C)C)C(=O)C(=O)NC1CC1`, with -11.9%.
Regarding `COc1cc2ncnc(Nc3cc(Br)c(O)c(Br)c3)c2cc1OC`, the Potency was 1.32 µM (active).
The same measure, in the same setting: the result for `N#CC(=C1Nc2ccccc2S1)c1ccnc(OCc2ccc(CN3CCOCC3)cc2)n1` reads 0.0526 µM (active); that for `Cc1ccccc1C(=O)c1ccc(Nc2ccc(Br)cc2N)cc1Cl`, 20.9 µM (active).
For `COc1nc(C)cnc1NS(=O)(=O)c1cccnc1-c1ccc(-c2nnco2)cc1`, the “activity change, negative = cytotoxic” value was 1.63%.
In the case of `CCOC(=O)[C@@H](N)CCC(=O)N[C@@H](CSCc1ccccc1)C(=O)N[C@@H](C(=O)OCC)c1ccccc1`, the “activity change, negative = cytotoxic” value is 13%.
Consider `CC1=C(CC(=O)O)c2cc(F)ccc2C1=Cc1ccc(S(C)=O)cc1` (stereo not given), for which the Potency was 7.43 µM (active).
`CC(=O)Nc1cccc(-n2c(=O)n(C3CC3)c(=O)c3c(Nc4ccc(I)cc4F)n(C)c(=O)c(C)c32)c1`: the Potency was 18.7 µM (active).
Consider `CCOC(=O)N1CCN([N+]([O-])=NOc2cc(ON=[N+]([O-])N3CCN(C(=O)OCC)CC3)c([N+](=O)[O-])cc2[N+](=O)[O-])CC1`, for which the “activity change, negative = cytotoxic” value is 6.65%.
For the compound `Cc1ccc(NC(=O)Nc2cc(C(F)(F)F)ccc2F)cc1Nc1ccc2c(c1)NC(=O)C2=Cc1ccc[nH]1`, the Potency was 11.8 µM (active).
Same read-out and setting: the result for `c1cc(OCCN2CCCCC2)cc(-c2n[nH]c3ccc(-c4ncn[nH]4)cc23)c1` reads 5.9 µM (active).
Regarding `CC1(COc2ccc3c(c2)ncn3-c2ccc3cccc(N4CCC(N)CC4)c3n2)COC1`, the “activity change, negative = cytotoxic” value was -24.7%.
In the case of `CC1(C)[C@H]2CC[C@]3(C)[C@@H](C(=O)C=C4[C@@H]5C[C@@](C)(C(=O)O)CC[C@]5(C)CC[C@]43C)[C@@]2(C)CC[C@@H]1O`, the “activity change, negative = cytotoxic” value was -5.03%.
As for `Cc1cc(-c2ncc(CC(=O)Nc3ccc(-c4cnccn4)cn3)cc2C)ccn1`, the Potency is 16.6 µM (active).
With `CC[C@H](C)n1cc(C)c2c(C(=O)NCc3c(C)cc(C)[nH]c3=O)cc(-c3ccc(N4CCNCC4)nc3)cc21`, the Potency is 1.66 µM (active).
Still for that read-out and setting: the result for `COc1cc(Cl)cn2c(-c3cccc(NC4CNC4)n3)cnc12` reads 10.5 µM (active); that for `c1ccc(-c2oc3ncnc(NC[C@@H]4CCCO4)c3c2-c2ccccc2)cc1`, 2.64 µM (active).
For `CCCCOCCOc1nc(-c2ccc(C(=O)O)c(F)c2)sc1C`, the “activity change, negative = cytotoxic” value was -11.7%.
Same read-out and setting: then `CC(C)CN(C[C@H](O)[C@H](Cc1ccccc1)NC(=O)O[C@H]1CCOC1)S(=O)(=O)c1ccc(N)cc1`, with -9.64%; and `COc1ccnc(CS(=O)c2nc3ccc(OC(F)F)cc3[nH]2)c1OC` (stereo not given), with -22.7%.
On to `CCN1CCC(n2cc(CNc3cc(Cl)c4ncc(C#N)c(Nc5ccc(F)c(Cl)c5)c4c3)nn2)CC1`, for which the Potency is 18.7 µM (active).
Take `CON(C)C(=O)N1N=C(c2cc(F)ccc2F)S[C@]1(CCCN)c1ccccc1`: the “activity change, negative = cytotoxic” value is -27.7%.
The same measure, in the same setting: then `OC[C@H]1O[C@@H](O[C@H]2[C@@H](O)[C@@](O)(CO)O[C@@H]2CO)[C@H](O)[C@@H](O)[C@@H]1O`, with -8.45%.
Still for that read-out and setting: then `Cc1cc2c(cc1C1(c3ccc(C(=O)O)cn3)CC1)C(C)(C)CCC2(C)C`, with 19.6%; and `CNC1[C@H](O)C(O[C@@H]2C(O)C(O[C@H]3O[C@H]([C@@H](C)NC)CC[C@H]3N)[C@@H](N)C[C@H]2N)OC[C@]1(C)O` (stereo not given in full), with -2.59%.
`NC1(C(=O)N[C@@H](CCO)c2ccc(Cl)cc2)CCN(c2ncnc3[nH]ccc23)CC1`: the Potency was 1.87 µM (active).
Take `OC[C@H]1O[C@@H](OCCc2ccc(O)cc2)[C@H](O)[C@@H](O)[C@H]1O`: the “activity change, negative = cytotoxic” value was -13%.
Consider `NS(=O)(=O)c1ccc(Nc2nc(OCC3CCCCC3)c3[nH]cnc3n2)cc1`, for which the Potency is 18.7 µM (active).
On to `CC(=O)OCC(=O)[C@@]12OC(C)(C)O[C@H]1C[C@H]1[C@@H]3C[C@H](F)C4=CC(=O)C=C[C@]4(C)[C@@]3(F)[C@@H](O)C[C@@]12C`, for which the “activity change, negative = cytotoxic” value is 5.15%.
On to `CCc1cccc(CC)c1NC(=O)N1Cc2[nH]nc(NC(=O)c3ccc(N4CCN(C)CC4)cc3)c2C1`, for which the “activity change, negative = cytotoxic” value was -22.9%.
